Bioassay records: PubChem, National Center for Advancing Translational Sciences (NCATS)
KB-V1 MDR tox = qHTS assay for MDR1-selective chemotherapeutics: Primary screen using the drug-selected MDR subline cells KB-V1 | AID 1347076, 2019 | 400,000 compounds, 3.4% hits | KB-V1 MDR cells viability, CellTiter-Glo, 72 h | Potency, µM (doses to about 46.1 µM), most hits filed as cytotoxic; also: % is scaled to controls: 0 for no effect and ±100 for the full control effect; nearly all actives have a fitted effect of over 60% in size
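Luminescent ATP read-out (CellTiter-Glo, 10 min) measures survival of drug-selected KB-V1 MDR cells after 72 h, 37 degrees C compound exposure. Medium: phenol-red-free DMEM, 10% FBS. Values from fitted concentration-response curves.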
HT1080-NT tox = qHTS for induction of synthetic lethality in tumor cells producing 2HG: qHTS for the HT-1080-NT fibrosarcoma cell line | HT-1080-NT fibrosarcoma viability, CellTiter-Glo ATP luminescence, 48 h | Potency, µM (series often up to 46.1 µM), for inactives: at the highest dose activity, negative = less viability, actives largely listed as cytotoxic | 360,000 compounds, 1.6% hits | AID 686970, 2013;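 also: NT is the 2HG producing partner of a matched IDH1 knockdown line; 0% = DMSO-treated cells and -100% = media-only wells without cells; nearly all actives have a fitted effect of over 55% in size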
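A 48-hour cytotoxicity screen used HT-1080-NT cells plated 2 hours before compound delivery. ATP-based CellTiter-Glo luminescence measured viability, normalized to DMSO and no-cell controls.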
ATXN viability = Viability Counterscreen for Primary qHTS for Inhibitors of ATXN expression; S2 cells (HEK-293 line with an ATXN2-luciferase reporter) viability, CellTiter-Fluor protease fluorescence, 24 h; Potency, µM (doses to about 56.7 µM), usual class: cytotoxic; 400,000 compounds, 0.49% hits; also: nearly all actives have a fitted effect of over 40% in size
HT1080 IDH1KD tx = qHTS for induction of synthetic lethality in tumor cells producing 2HG: qHTS for the HT-1080-IDH1KD cell line; 360,000 compounds, 2% hits; AID 686971, 2013; Potency, µM (highest dose often 46.1 µM), for the others: at the highest dose activity, negative = toxicity, most hits filed as cytotoxic; HT-1080 IDH1 knockdown viability, ATP luminescence, 48 h;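 also: 0% = DMSO wells and -100% = cell-free medium wells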
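CellTiter-Glo luminescence after 48 h compound exposure at 37 degrees C of IDH1-knockdown HT-1080 cells in 5% FBS RPMI. %Activity scaled between DMSO wells and cell-free media wells, with curves fitted and assigned curve classes.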
KB-3-1 cytotox = qHTS assay for MDR1-selective chemotherapeutics: Primary screen using the parental adenocarcinoma cell KB-3-1; KB-3-1 viability, CellTiter-Glo ATP luminescence, 72 h; Potency, µM (series often up to 46.1 µM), most hits filed as cytotoxic; AID 1347075, 2019; 400,000 compounds, 1.4% hits; also: % is scaled to controls: 0 for no effect and ±100 for the full control effect; nearly all actives have a fitted effect of over 60% in size
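Parental KB-3-1 adenocarcinoma cells in phenol-red-free DMEM with 10% FBS were pin-treated with compounds at several concentrations, incubated 72 h at 37 °C, and viability read by CellTiter-Glo luminescence; concentration-effect curves were fitted after normalization.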
ATXN2 expr inh = Primary qHTS for Inhibitors of ATXN expression | 360,000 compounds, 0.72% hits | HEK-293 ATXN2-luciferase reporter, luminescence, 24 h | AID 1745845, 2022 | Potency, µM (titrated, usually from 57 µM), without a hit: at the highest dose activity change, negative = inhibition, usual class: inhibitors; also: % is scaled to controls: 0 for no effect and ±100 for the full control effect; nearly all actives have a fitted effect of over 55% in size
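ATXN2-luciferase reporter cells (luciferase flanked by upstream and downstream ATXN2 gene portions) were treated 24 h at 37 °C with compounds at up to 57 uM. SteadyGlo luminescence gave expression; GF-AFC fluorescence gave viability.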
Starred values were filed as active, the others as inactive; i = inactive; ? = inconclusive; . = no result given. Sampled rows, rich in hits. Any-hit rate of the full collection: about 6.2%. Calls follow the shape of the dose curve; as a rule, active = well fitted curve in the direction sought with a large enough effect; inconclusive = small, poorly fitted or top-dose-only effect, or another doubt; inactive = no such curve, though single readings can be large; an effect the other way counts as inactive or inconclusive. Potency is read from the fitted curve at half-maximal effect.

SMILES | KB-V1 MDR tox | HT1080-NT tox | ATXN viability | HT1080 IDH1KD tx | KB-3-1 cytotox | ATXN2 expr inh
COc1cccc(OCC(=O)Nc2ccncc2)c1 | i | -13% | i | -9% | ? | -9%
CCOC(=O)C1CCCN(C(=O)c2cnn(-c3ncc4c(n3)-c3ccccc3CC4)c2C)C1 (stereo not drawn) | . | . | i | . | . | .
CCc1cc(C(=O)Nc2cc(S(=O)(=O)N(C)C)ccc2C)sc1C | 9.2µM* | -7% | i | -13% | i | .
COc1cccc(CNC(=O)C2CCN(C(=O)c3cnn(-c4ccccc4)c3-n3cccc3)CC2)c1 | i | . | i | . | i | -12%
Cc1c(/C=N/NC(N)=O)c2ccccn2c1C(=O)c1ccc(F)cc1 | 18µM* | -15% | i | -28% | i | -5%
Clc1ccc(-c2c[n+](Cc3cccc(Cl)c3)c3n2CCC3)cc1 | i | -26% | i | ? | 6.5µM* | -9%
COc1ccc(OCC(=O)N2CCN(c3nnc(-c4ccccc4)c4ccccc34)CC2)cc1 | 2.6µM* | -26% | i | -4% | 23µM* | -13%
CC(C)(C)c1ccc(S(=O)(=O)NC(=O)C2(C)CCN2C(=O)Cc2cccs2)cc1 (stereo not drawn) | i | 22% | i | 18% | i | 0%
CCOC(=O)c1cc(CC)sc1NC(=O)COc1ccccc1C | i | . | i | . | i | 9%
O=C(CN1CCCc2ccccc21)N/N=C/c1ccccc1O | 13µM* | -21% | i | ? | ? | 28µM*
COC(=O)c1cc(OC)c(OC)cc1NC(=O)Cc1ccccc1[N+](=O)[O-] | 2.3µM* | 1% | i | ? | i | 32%
O=C(CSc1n[nH]c(-c2ccccn2)n1)Nc1ccccc1 | i | ? | i | 21µM* | ? | ?
CC(=O)N1CCN(C(=O)/C(C#N)=C/c2ccc3c(c2)OCO3)CC1 | i | 12% | i | -1% | i | 4%
CCC1CCCCN1C(=O)c1cc(-c2ccc(Cl)c(Cl)c2)on1 (stereo not drawn) | 21µM* | 11% | i | -18% | i | 31%
CSc1ncccc1C(=O)N1CCOc2ccc(C(C)(O)CCn3cccn3)cc2C1 (stereo not drawn) | . | . | i | . | . | .
O=C(N/N=C/c1cccnc1)c1cc(-c2cccs2)nc2ccccc12 | ? | ? | i | ? | 16µM* | 0%
O=C(CCS(=O)(=O)c1ccc(Br)cc1)N1CCN(c2ccc(F)cc2)CC1 | i | -23% | i | -5% | i | .
COC(=O)c1ccc2c(=O)n(CC3CCCO3)c(SCC(=O)Nc3ccccc3Cl)nc2c1 (stereo not drawn) | i | -3% | ? | -18% | i | ?
CC1CN(Cc2cccn2-c2ncccn2)Cc2cc(Cl)ccc2O1 (stereo not drawn) | . | . | i | . | . | .
COc1ccc(C(=O)C(C)Oc2cccc(NC(=O)c3cccc([N+](=O)[O-])c3)c2)cc1 (stereo not drawn) | 2.3µM* | 4% | i | 8% | i | -6%
CCOc1ccc(-n2nc3ccc(NC(=O)CC)cc3n2)cc1 | i | ? | i | ? | i | 8%
COc1ccc(C)cc1N(C(=O)COc1ccccc1)c1nc2ccccc2s1 | 21µM* | 2% | i | -10% | i | 28%
COC(=O)c1ccccc1NC(=O)CSc1nc2ccccc2c(=O)[nH]1 | i | -5% | i | -18% | i | 29%
O=C(N/N=C/c1ccc(Cl)cc1Cl)c1ccc2nc[nH]c2c1 | i | -3% | i | 1% | i | .
CCCC1=C(C(=O)OCC)C(c2cccs2)n2ncnc2N1 (stereo not drawn) | ? | 17% | . | 0% | i | .
SMILES | KB-V1 MDR tox | HT1080-NT tox | ATXN viability | HT1080 IDH1KD tx | KB-3-1 cytotox | ATXN2 expr inh
CN(CC(=O)NCc1ccc(F)cc1)S(=O)(=O)c1cccc2nsnc12 | i | 0% | ? | 9% | i | -2%
CCOc1c(Cl)cc(/C=N/NC(N)=S)cc1OC | 7.3µM* | 1% | i | 2% | i | .
Cc1ccc(C(=O)COC(=O)CCC(=O)Nc2ccc(Oc3cc(C)ccc3C(C)C)cc2)cc1 | i | . | i | . | i | 0%
COc1cccc(NS(=O)(=O)c2cc3c4c(c2)C(C)C(=O)N4CCC3)c1 (stereo not drawn) | i | . | . | . | i | .
CCc1nc2cc(C(=O)N(C)CC3COCCO3)cc(NC(=O)c3ccccc3OC)c2n1C (stereo not drawn) | . | . | i | . | . | .
Cc1ccc(OCCCC(=O)Nc2ccc(Cl)c(S(=O)(=O)N3CCOCC3)c2)cc1 | 7.3µM* | -20% | i | -21% | 15µM* | -35%
Clc1cccc(-c2nc(NCCCN3CCOCC3)c3ccccc3n2)c1 | i | 21µM* | . | ? | i | .
N#Cc1sc2nc(N3CCCCC3)c3c(c2c1N)CCCC3 | 7.3µM* | ? | i | ? | ? | -22%
COc1ccc2[nH]c(=O)c(CN(C(=O)c3cccc(Cl)c3)c3ccccc3OC)cc2c1 | i | . | i | . | i | 3%
